Source: PubChem
ANO1 block = inhibitors of mouse TMEM16A calcium-activated chloride channel; HEK293 TMEM16A/YFP iodide influx fluorescence, ionomycin; normalized B-score (activity score, 25-100; higher = stronger inhibition) at 10 µM; actives 1.2% (n = 310,000);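 active means ratio plate-corrected score three or more library SD toward inhibition, starting fluorescence score within five deviations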;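 further: score derived from kinetic fluorescence span divided by baseline fluorescence per well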
Target sequence (Q8BHY3 whole entry, looked up): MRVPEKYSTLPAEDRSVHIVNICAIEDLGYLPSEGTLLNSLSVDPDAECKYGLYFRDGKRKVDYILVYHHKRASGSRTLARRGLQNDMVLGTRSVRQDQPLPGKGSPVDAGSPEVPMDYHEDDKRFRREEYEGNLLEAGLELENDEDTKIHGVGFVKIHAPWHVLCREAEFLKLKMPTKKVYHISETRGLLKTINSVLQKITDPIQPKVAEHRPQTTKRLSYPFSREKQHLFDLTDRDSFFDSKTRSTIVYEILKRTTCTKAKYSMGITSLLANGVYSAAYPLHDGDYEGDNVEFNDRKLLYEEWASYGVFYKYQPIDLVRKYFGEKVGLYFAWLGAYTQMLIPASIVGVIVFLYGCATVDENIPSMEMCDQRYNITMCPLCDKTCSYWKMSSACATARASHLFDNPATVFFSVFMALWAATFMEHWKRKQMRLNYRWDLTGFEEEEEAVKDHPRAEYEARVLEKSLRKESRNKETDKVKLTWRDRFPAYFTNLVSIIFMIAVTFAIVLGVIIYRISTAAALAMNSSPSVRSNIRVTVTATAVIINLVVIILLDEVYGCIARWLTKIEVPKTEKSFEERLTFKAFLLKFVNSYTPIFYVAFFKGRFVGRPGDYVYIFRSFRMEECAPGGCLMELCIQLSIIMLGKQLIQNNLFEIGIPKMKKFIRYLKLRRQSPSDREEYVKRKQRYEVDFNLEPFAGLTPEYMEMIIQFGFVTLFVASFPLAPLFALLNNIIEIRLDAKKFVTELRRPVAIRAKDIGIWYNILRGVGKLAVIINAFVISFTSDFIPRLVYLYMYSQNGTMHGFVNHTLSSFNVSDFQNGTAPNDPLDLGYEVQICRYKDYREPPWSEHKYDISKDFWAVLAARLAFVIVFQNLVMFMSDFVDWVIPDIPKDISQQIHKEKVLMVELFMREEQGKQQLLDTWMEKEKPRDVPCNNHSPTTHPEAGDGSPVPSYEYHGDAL
CRFR2-BP antag = blocks CRF-induced signaling of the CRF-BP/CRF-R2 complex | actives 0.59% (n = 350,000) | HEK293 CRF-R2/CRF-BP, CRF-induced calcium fluorescence | inhibition, % at 11.8 µM;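 active means inhibition of the ligand-induced calcium signal above about 50% at the single tested concentration, limit read from the data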
GRIN3A LBD mod = modulators (binders) of human NR3A ligand-binding domain | NR3A LBD differential scanning fluorimetry, Tm shift; 0% = protein alone, 100% = glycine-bound protein | actives 2.5% (n = 340,000) | AID 1259313 | Tm shift relative to glycine control, % at 25 µM;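 active means melting temperature shift of at least 10% of the positive control shift, at one fixed dose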
MPTP inh = blocks calcium-induced mitochondrial swelling. AID 602449. isolated mouse mitochondria, Ca2+ swelling absorbance, 30 min. actives 1.4% (n = 360,000). inhibition, % at 10 µM;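 active means inhibition of 50% or more, scaled per plate between neutral and stimulator controls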;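 further: 0% = DMSO wells given calcium and 100% = 1 mM EGTA wells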
TMEM16A act = activates or potentiates the mouse TMEM16A chloride channel | Q8BHY3 | HEK293 TMEM16A/YFP-H148Q/I152L, iodide quench fluorescence; stronger effect = lower value | B-score at 10 µM | actives 0.3% (n = 340,000);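 active means fluorescence-ratio B-score plate-corrected deviation score at least 3 library SD below zero, with starting fluorescence score within 5 deviations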;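 further: channel opened by trigger with iodide after compound preincubation; score built on the fluorescence ratio of max minus min over baseline; more negative score means more quench and so TMEM16A activation or potentiation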
CRFBP-R2 agonist = agonists of human CRF-binding protein/CRF-R2 receptor complex; actives 0.46% (n = 350,000); HEK293 CRF-R2/CRF-BP, calcium dye fluorescence (FLIPR); percent of saturating CRF peptide response; activation, % at 13.2 µM; AID 588473;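 active means activation of at least 50%, plus an integration ratio under a set limit after plate pattern correction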;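 further: plate controls were neutral control wells without compound for no effect and CRF at EC100 for full effect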
The depositor's hits bear a star. Most compounds without a hit are left out; they make up all but 5.1% or so of the library.

Results for COc1cccc(-c2nn(-c3ccc(F)cc3)cc2C(=O)NCC2CCCO2)c1 (stereo not drawn) ?
ANO1 block: inactive; CRFR2-BP antag: 5; GRIN3A LBD mod: -2; MPTP inh: -1; TMEM16A act: inactive; CRFBP-R2 agonist: 0

How did COC(=O)c1cc(NC(=O)/C=C/c2ccc3c(c2)OCO3)cc(C(=O)OC)c1 do in these assays?
ANO1 block: inactive; CRFR2-BP antag: 6; GRIN3A LBD mod: -6; MPTP inh: 8; TMEM16A act: inactive; CRFBP-R2 agonist: 0

Results for COc1ccc(OC)c2sc(N(CCN(C)C)C(=O)/C=C/c3cccs3)nc12 ?
ANO1 block: inactive; CRFR2-BP antag: 10; GRIN3A LBD mod: -1; MPTP inh: 0; TMEM16A act: -32*; CRFBP-R2 agonist: -1

What do the screens show for `CC[C@@H](C)[C@@H]1CN([C@@H](CN2CCC[C@H]2CN2C(N)=NC[C@H]2CC(C)C)C(C)C)C(=N)N1CCc1ccc(Cl)c(Cl)c1`?
CRFR2-BP antag: 63*; GRIN3A LBD mod: -5; MPTP inh: -4; CRFBP-R2 agonist: 2

What do the screens show for `Cc1[nH]c2ccccc2c1SCC(=O)NNC(=O)Nc1ccc(OC(F)(F)F)cc1`?
ANO1 block: inactive; CRFR2-BP antag: -21; GRIN3A LBD mod: 12*; MPTP inh: 7; TMEM16A act: inactive; CRFBP-R2 agonist: 1

What do the screens show for `C#CCOCCOCCOCCNc1nc(N2CCN(C(=O)CCCCCCCCCCNC(=O)[C@H](CCCCN)n3cc(CCO)nn3)CC2)nc(N2CCN(C(=O)CCCCCCCCCCNC(=O)[C@H](CCCCN)n3cc(C[C@@H](C)CC)nn3)CC2)n1`?
ANO1 block: 100*; CRFR2-BP antag: -145; GRIN3A LBD mod: 20*; CRFBP-R2 agonist: 146*

What do the screens show for `C=CCN1C(=O)c2ccc(C(=O)N(CC(C)C)c3c(N)n(CCCC)c(=O)[nH]c3=O)cc2C1=O`?
ANO1 block: inactive; CRFR2-BP antag: 6; GRIN3A LBD mod: -1; MPTP inh: -2; TMEM16A act: inactive; CRFBP-R2 agonist: 1

How did COc1cc(/C=N/Nc2ccc(C(=O)O)cc2)ccc1O do in these assays?
ANO1 block: inactive; CRFR2-BP antag: -2; GRIN3A LBD mod: 27*; MPTP inh: 0; TMEM16A act: inactive; CRFBP-R2 agonist: 7

How did Cc1onc(-c2c(Cl)cccc2Cl)c1C(=O)NC(=S)Nc1sc2c(c1C(N)=O)CCC(C)C2 (stereo not drawn) do in these assays?
ANO1 block: inactive; CRFR2-BP antag: -4; GRIN3A LBD mod: 30*; MPTP inh: 3; TMEM16A act: inactive; CRFBP-R2 agonist: -1

What do the screens show for `N/C(=N\OC(=O)c1cccc2ccccc12)c1ccc(Br)cc1`?
ANO1 block: inactive; CRFR2-BP antag: 5; GRIN3A LBD mod: 26*; MPTP inh: 6; TMEM16A act: inactive; CRFBP-R2 agonist: -2

What do the screens show for `CCNc1nc(SCC(=O)Nc2ccc(Cl)c(Cl)c2)nc(N(C)C)n1`?
ANO1 block: inactive; CRFR2-BP antag: -4; GRIN3A LBD mod: 10*; MPTP inh: 2; TMEM16A act: inactive; CRFBP-R2 agonist: -1

Results for CC1=C(C(=O)Nc2ccccc2)C(c2ccc(O)cc2)N2C(=O)CSC2=N1 (stereo not drawn) ?
ANO1 block: inactive; CRFR2-BP antag: 4; GRIN3A LBD mod: 12*; MPTP inh: 0; TMEM16A act: inactive; CRFBP-R2 agonist: 0

Results for COc1ccccc1NC(=O)Nc1nc(CC(=O)Nc2ccc(OC)c(OC)c2)cs1 ?
ANO1 block: inactive; CRFR2-BP antag: -12; GRIN3A LBD mod: 17*; MPTP inh: -1; TMEM16A act: inactive; CRFBP-R2 agonist: -1

How did Cn1c(=O)c(/C=C/c2ccc(F)cc2)nc2ccccc21 do in these assays?
CRFR2-BP antag: 0; GRIN3A LBD mod: -5; MPTP inh: 1; TMEM16A act: -7*; CRFBP-R2 agonist: 4

How did Cc1ccc(Nc2nc(Cl)c(C=O)s2)cc1Cl do in these assays?
ANO1 block: inactive; CRFR2-BP antag: -23; GRIN3A LBD mod: 21*; MPTP inh: 23; TMEM16A act: inactive; CRFBP-R2 agonist: 3

What do the screens show for `Cc1ccnc(NC(=O)c2ccc3c(c2)C(=O)N(CCC(C)C)C3=O)c1`?
ANO1 block: inactive; CRFR2-BP antag: -13; GRIN3A LBD mod: -1; MPTP inh: 0; TMEM16A act: inactive; CRFBP-R2 agonist: 1

How did Oc1ccc(/C=N/N=C/c2ccc(O)c(O)c2)cc1O do in these assays?
ANO1 block: inactive; CRFR2-BP antag: 3; GRIN3A LBD mod: 28*; MPTP inh: 0; TMEM16A act: inactive; CRFBP-R2 agonist: -1

How did Cc1ccc(OCc2nnc(N)s2)cc1C do in these assays?
ANO1 block: inactive; CRFR2-BP antag: -9; GRIN3A LBD mod: -1; MPTP inh: 0; TMEM16A act: inactive; CRFBP-R2 agonist: -1

What do the screens show for `COc1ccc(NS(=O)(=O)c2cccc(C(=O)NNC(=O)CN3C(=O)NC(C)(C)C3=O)c2)cc1`?
ANO1 block: inactive; CRFR2-BP antag: 3; GRIN3A LBD mod: 0; MPTP inh: -1; TMEM16A act: inactive; CRFBP-R2 agonist: -1

How did CC(C)(C)NC(=S)N/N=C/c1cc(Br)c(O)c(Br)c1 do in these assays?
ANO1 block: inactive; CRFR2-BP antag: -33; GRIN3A LBD mod: -3; MPTP inh: 10; TMEM16A act: inactive; CRFBP-R2 agonist: 3

What do the screens show for `CCOC(=O)C1=CCC(c2ccc(C)cc2)N(S(=O)(=O)c2ccc(C)cc2)C1` (stereo not drawn)?
MPTP inh: -1

Results for Cc1c(-n2cc(C(=O)c3cc(F)ccc3O)cc(C#N)c2=O)c(=O)n(-c2ccccc2)n1C ?
ANO1 block: inactive; CRFR2-BP antag: -10; GRIN3A LBD mod: 1; MPTP inh: -2; TMEM16A act: inactive; CRFBP-R2 agonist: 51*

How did N#CC(C(=O)Nc1ccc(Cl)cc1)=C1Nc2ccccc2N1 do in these assays?
ANO1 block: inactive; CRFR2-BP antag: 15; GRIN3A LBD mod: 24*; MPTP inh: 0; TMEM16A act: inactive; CRFBP-R2 agonist: 3

How did CN(Cc1c(C(=O)N/N=C/c2c(F)cccc2Cl)nnn1-c1nonc1N)c1ccccc1 do in these assays?
ANO1 block: inactive; CRFR2-BP antag: 10; GRIN3A LBD mod: 14*; MPTP inh: -1; TMEM16A act: inactive; CRFBP-R2 agonist: 1

Results for Nc1nc(Cl)cc(NCCc2ccc(O)cc2)n1 ?
ANO1 block: inactive; CRFR2-BP antag: -7; GRIN3A LBD mod: 5; MPTP inh: 4; TMEM16A act: inactive; CRFBP-R2 agonist: 1

Results for CC(=O)Nc1ccc(NC(=O)Nc2cccc(Cl)c2)cc1 ?
ANO1 block: inactive; CRFR2-BP antag: -7; GRIN3A LBD mod: 34*; MPTP inh: 0; TMEM16A act: inactive; CRFBP-R2 agonist: 1

Results for COc1ccc(C2=NN(C(=O)c3ccco3)C(c3cccs3)C2)cc1OC (stereo not drawn) ?
CRFR2-BP antag: 4; MPTP inh: 0; CRFBP-R2 agonist: -2
